Screening results (PubChem)
MsrA inh – bovine MsrA enzyme inhibitors, primary screen, biochemical, absorbance, HTS; purified bovine MsrA, absorbance read-out; inhibition, % at 15.5 µM; actives 0.75% (n = 360,000); AID 651718, 2012; in the data active = inhibition above about 4.5%
ABCB6 inh MLPCN – ABCB6 transporter inhibitors, primary screen, K562-ABCB6 cells, flow cytometry, MLPCN library. ATP-binding cassette sub-family B member 6 (Homo sapiens), Q9NP58. K562-ABCB6 porphyrin accumulation, 1 h; hits give low values. fluorescence ratio to DMSO, % at 10 µM. actives 0.19% (n = 360,000). AID 602162, 2011;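 active = fluorescence ratio to DMSO below 75%, the collection mean minus 3 SD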;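 also: signal is porphyrin accumulated inside mitochondria; lower ratio means ABCB6 inhibition with less porphyrin fluorescence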
Target sequence (Q9NP58 whole entry, looked up): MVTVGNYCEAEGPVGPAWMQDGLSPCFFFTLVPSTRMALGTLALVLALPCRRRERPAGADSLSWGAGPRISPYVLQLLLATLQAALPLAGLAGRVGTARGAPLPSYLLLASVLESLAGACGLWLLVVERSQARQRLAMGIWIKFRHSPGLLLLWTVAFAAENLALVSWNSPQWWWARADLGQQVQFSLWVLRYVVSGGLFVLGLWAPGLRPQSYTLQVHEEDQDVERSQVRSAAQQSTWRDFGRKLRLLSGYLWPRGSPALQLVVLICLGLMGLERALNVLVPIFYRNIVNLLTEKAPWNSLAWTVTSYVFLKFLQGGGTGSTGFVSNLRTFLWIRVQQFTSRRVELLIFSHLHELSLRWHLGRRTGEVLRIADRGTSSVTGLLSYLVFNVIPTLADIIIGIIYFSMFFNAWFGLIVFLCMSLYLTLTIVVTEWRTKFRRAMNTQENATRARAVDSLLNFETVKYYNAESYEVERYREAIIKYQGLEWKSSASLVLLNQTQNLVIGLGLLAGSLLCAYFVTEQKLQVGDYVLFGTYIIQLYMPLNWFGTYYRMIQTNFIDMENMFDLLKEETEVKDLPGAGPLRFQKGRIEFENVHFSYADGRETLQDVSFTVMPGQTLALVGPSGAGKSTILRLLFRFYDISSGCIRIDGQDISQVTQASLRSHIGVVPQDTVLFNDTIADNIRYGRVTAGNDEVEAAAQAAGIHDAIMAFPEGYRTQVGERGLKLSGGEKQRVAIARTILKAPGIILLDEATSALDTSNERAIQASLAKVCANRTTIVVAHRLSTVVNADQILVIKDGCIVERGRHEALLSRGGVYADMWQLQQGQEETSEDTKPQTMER
SMARCA2 act – SMARCA2 (BRM) function activators, primary screen, cell-based, luminescence, high throughput | actives 1% (n = 370,000) | MG213 cells, MMTV-luciferase reporter, dexamethasone, overnight | activation, % at 9.1 µM; in the data active = activation above about 7.8%
MsrA act – bovine MsrA enzyme activators, primary screen, biochemical, absorbance, HTS | purified bovine MsrA, absorbance read-out | activation, % at 10.6 µM | actives 0.3% (n = 360,000); in the data active = activation above about 7.5%
SMARCA2 act conf – SMARCA2 (BRM) function activators, confirmation, cell-based, luminescence, triplicate; shares compounds with SMARCA2 act; MG213 cells, MMTV-luciferase with dexamethasone, overnight; MG213 cells expressing E1A, Rb sequestered; DMSO wells 0%, reference activator 100%; activation, % at 9.1 µM; actives 30% (n = 3,500); AID 652260, 2013;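 active = activation above its plate's cutoff, the mean activation of tested wells plus 3 SD, cut at about 7.9% in these data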
GAL4-VP16 Luc – GAL4-VP16 luciferase reporter activation, counter-screen for SMARCA2 (BRM) activator project, cell-based, pG5luc, luminescence, high throughput. activation, % at 9.1 µM. HEK293 GAL4-VP16 pG5luc reporter; scaled: DMSO wells 0%, SAHA wells 100%. actives 41% (n = 3,500). shares compounds with SMARCA2 act;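 active = activation above the solvent-only control well mean plus 3 SD, averaged across control plates, cut at about 5.2% in these data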
Each line names hits and unclear results; the compound was inactive in the other large screens (follow-up assays come after a bar, where shown). Only some compounds are listed: those with a hit (about 2.1% of all), similar ones and a draw of the others.

O=C1NC(c2ccccc2Br)=N/C1=C\c1ccco1	SMARCA2 act 13.9 | SMARCA2 act conf 9.6 | GAL4-VP16 Luc 7.3
CC(=O)Nc1ccccc1NC(=O)C/C(C)=N/NC(=O)c1ccccn1	none
CC(C)c1ccc(/C=N/NC(=O)c2ccccn2)cc1	none
Cc1ccc(CNC(=O)CCc2nnc3ccc(N4CCC5(CC4)OCCO5)nn23)cc1	none
COC(=O)[C@]12C[C@H](CC(=O)N3CCOCC3)C(=O)N(CCc3ccc(OC)c(OC)c3)C1=C[C@H](C(C)C)O[C@@H]2C1CC1	none (no result: MsrA inh, ABCB6 inh MLPCN, MsrA act)
CCOc1ccc(C(=O)Nc2nc(C)c(C(=O)OC)s2)cc1	SMARCA2 act 8.8 | SMARCA2 act conf 8.7 | GAL4-VP16 Luc 12.0
CN(C)c1ccc(/C=N\NC(=O)c2csnn2)cc1	MsrA inh 7.3, SMARCA2 act 8.4 | SMARCA2 act conf 15 | GAL4-VP16 Luc 10
CN(Cc1ccccc1)S(=O)(=O)c1ccc2[nH]c(=O)ccc2c1	SMARCA2 act 8.7 | SMARCA2 act conf inactive | GAL4-VP16 Luc inactive
Cc1c(Cl)cccc1NC(=O)CCCn1cnc([N+](=O)[O-])n1	none
O=C(Nc1ccc2nc(-c3cccs3)[nH]c2c1)c1cccs1	none
Cc1ccc(NC(=O)N2CCCCCC2)c(C)c1	SMARCA2 act 9.6 | SMARCA2 act conf inactive | GAL4-VP16 Luc inactive
CSc1ccccc1OCc1cc(C(=O)N2CCSCC2)no1	SMARCA2 act 13 | SMARCA2 act conf 9.6 | GAL4-VP16 Luc 10
COC(=O)c1cc2c(c3c4ccccc4n(S(=O)(=O)c4ccccc4)c13)C(=O)N(C)C2	none (no result: ABCB6 inh MLPCN, MsrA act)
CC(C)NC(=O)N[C@@H]1C[C@@H]2O[C@@H](CO)CC[C@@H]2O[C@@H]1CCc1ccc(-c2ccccc2F)cc1	none (no result: MsrA inh, ABCB6 inh MLPCN, MsrA act)
O=C(Nc1ccccc1)c1nccn1Cc1ccc(F)cc1	SMARCA2 act 9.9 | SMARCA2 act conf inactive | GAL4-VP16 Luc inactive
COc1cccc(CNc2nc3ccccc3n2C)c1O	SMARCA2 act 9.5 | SMARCA2 act conf 10.9 | GAL4-VP16 Luc 9.6
COc1cc(C)ccc1OCCCOc1ccccc1Cl	SMARCA2 act 9.5 | SMARCA2 act conf 13.1 | GAL4-VP16 Luc 8.9
O=S1(=O)c2ccc(N3CCCC3)cc2Oc2ccccc2CN1Cc1cn(Cc2ccccc2C(F)(F)F)nn1	none (no result: MsrA inh, ABCB6 inh MLPCN, MsrA act)
S=c1nc(-c2ccccn2)c(-c2ccccn2)n[nH]1	none (no result: MsrA inh, SMARCA2 act)
S=c1[nH]nc(-c2n[nH]c3c2CCC3)n1N=Cc1c2ccccc2cc2ccccc12	none (no result: MsrA inh, ABCB6 inh MLPCN, MsrA act)
COc1cccc2c3c(c(=O)[nH]c12)CCC(C)(C)O3	none
O=C(N/N=C/C=C\c1ccco1)c1ccccn1	none
CCN(C(=O)COC(=O)/C(C#N)=C/c1ccc(N(C)C)cc1)C1CCS(=O)(=O)C1 (stereo not drawn)	SMARCA2 act 8.3 | SMARCA2 act conf inactive | GAL4-VP16 Luc inactive
COc1cc(C(=O)N2CCN(C/C=C/c3ccccc3)CC2)cc(OC)c1OC	none
COc1ccc(NC(=S)NCC2CCCO2)c(C)c1 (stereo not drawn)	none
Cc1c(N=Cc2nc3ccccc3[nH]2)c(=O)n(-c2ccccc2)n1C	none
Oc1csc(Cc2nc(-c3ccccc3F)cs2)n1	SMARCA2 act 10.4 | SMARCA2 act conf 16.6 | GAL4-VP16 Luc 7.0
NS(=O)(=O)c1ccc(NC(=O)CSc2nc3ccccc3c(=O)n2-c2ccc(Br)cc2)cc1	none (no result: MsrA inh, ABCB6 inh MLPCN, MsrA act)
CC(/C=N/NC(=O)c1ccccn1)=C\c1ccco1	SMARCA2 act 8.7 | SMARCA2 act conf 12 | GAL4-VP16 Luc 14
CC(Cl)=CCn1c(NCCc2ccccc2)nc2c1c(=O)n(C)c(=O)n2C	none
O=C(NCc1ccccc1Cl)C1CCC(CNS(=O)(=O)c2cccc3cccnc23)CC1 (stereo not drawn)	none (no result: MsrA inh, ABCB6 inh MLPCN, MsrA act)
COc1cccc2c3c(c(=O)[nH]c12)CC(C)(C)O3	SMARCA2 act 12 | SMARCA2 act conf inactive | GAL4-VP16 Luc inactive
CCCC(=O)Nc1ccc(NC(=O)c2ccco2)c(OC)c1	SMARCA2 act 9.7 | SMARCA2 act conf inactive | GAL4-VP16 Luc 6.5
COc1cc(/C=N/NC(=S)NC2CC3CCC2C3)ccc1O (stereo not drawn)	SMARCA2 act 9.4 | SMARCA2 act conf inactive | GAL4-VP16 Luc inactive
